# Screening data from PubChem.
# Pf growth 48h: inhibits P. falciparum growth in the first generation, 48 h; P. falciparum luciferase growth in erythrocytes, 48 h; Potency, µM (titrated, usually from 28.7 µM), most hits filed as inhibitors; 310,000 compounds, 5.9% hits; AID 504832
#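 Read-out is firefly luciferase luminescence from an integrated reporter in P. falciparum, so falling signal marks reduced parasite growth. Infected erythrocytes were at 2% hematocrit and 0.1% parasitemia (final) in Albumax-supplemented RPMI 1640.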
# SARS PLP yeast: SARS-CoV PLP inhibition in yeast. S. cerevisiae expressing SARS-CoV PLpro, growth rescue. Potency, µM (series often up to 32.9 µM), actives largely listed as activators. 330,000 compounds, 0.19% hits; calls by dose curve; further: nearly all actives have a fitted effect of over 55% in size
# CHX counter: affects cycloheximide protein synthesis inhibition readout, counter-screen | cell reporter, cycloheximide protein synthesis inhibition counterscreen | max response, % | 300,000 compounds, 12% hits | AID 2314; in the data active means max response mostly above about 13%, no sharp cut-off; inactive means mostly below about 14%; further: read at 38.3 µM for the half of the compounds with a filed dose
# AMA1 RON2 block: AMA1-RON2 (P. falciparum) interaction inhibition | AlphaScreen AMA1-biotinylated RON2 peptide binding | Potency, µM (top dose mostly 58.2 µM), hits mostly inhibitors | 360,000 compounds, 0.2% hits | AID 720542; further: nearly all actives have a fitted effect of over 45% in size
#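 AMA1 (3D7) with his tag at 25 nM final met compounds first, then biotinylated RON2 peptide at 25 nM; detection used donor plus acceptor beads, 10 µg/mL apiece, read by AlphaScreen after 30 min at room temperature.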
# Shiga inhibitor: inhibitors of Shiga toxin in Vero cells | Vero cells, Shiga toxin protein synthesis inhibition reporter | inhibition, % at 38.7 µM | 290,000 compounds, 9.2% hits; in the data active means inhibition mostly above about 28%, no sharp cut-off; inactive means mostly below about 43%
# Pf growth 96h: inhibits malaria parasite growth, 96 h; P. falciparum luciferase reporter growth, 96 h; Potency, µM (highest dose often 28.7 µM), most hits filed as inhibitors; 320,000 compounds, 6.9% hits
#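 Parasite growth measured via integrated firefly luciferase reporter in P. falciparum. Infected erythrocytes at 2% hematocrit, 0.05% parasitemia final were treated 96 hours at 37 C under 5% CO2, and luminescence was read.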
# Numbers stand for hits; – = inactive; ? = inconclusive; · = no result shown; + = active, no number; [ ] = another dose, or the depositor's remark. Rows were chosen to be rich in hits. Some 19% of all compounds tested hit in one or more screens of this group. Unless noted, the call rests on the fitted dose curve; in most records, active means well fitted curve in the direction sought with a large enough effect; inconclusive means small, poorly fitted or top-dose-only effect, or another doubt; inactive means no such curve, though single readings can be large; an effect the other way counts as inactive or inconclusive.
SMILES,Pf growth 48h,SARS PLP yeast,CHX counter,AMA1 RON2 block,Shiga inhibitor,Pf growth 96h
Cc1ccc(C(=O)COC(=O)c2cc(=O)[nH]c3ccccc23)cc1C,–,–,24.1,–,150.2,–
CCc1csc(CCNC(=O)C2CCC(=O)N(CCc3cccc(F)c3)C2)n1 (stereo unspecified),–,–,–,–,–,–
COc1nc(Nc2cccc(F)c2)nc(OC)n1,–,–,20.2,–,·,–
COC(=O)C[C@H]1C=C[C@H](NC(=O)c2ccccn2)[C@@H](CO)O1,·,·,·,–,·,·
COC(=O)C1CC(=O)N(c2ccc(OCc3ccccc3Cl)cc2)C1 (stereo unspecified),–,–,–,–,·,–
CN(C)c1nc(NNC(=O)c2ccccc2)nc(N(C)C)n1,·,·,·,–,·,·
CCCCOC(=O)CSc1nc2c(cc1C#N)C(=O)CC(C)(C)C2,–,–,47,–,+,–
CCc1ccc(NC(=O)CC2C(=O)NCCN2C(=O)c2ccc(F)cc2)cc1 (stereo unspecified),–,–,–,–,–,–
COCCNC(=O)C1(C)CCCN(C(=O)Cc2ccc3ccccc3c2)C1 (stereo unspecified),·,·,·,–,·,·
CCOC(=O)C1CCCN(c2nc3ccccc3nc2C(C#N)C(=O)OCCOC)C1 (stereo unspecified),6.6µM,–,–,–,–,8.3µM
COc1ccccc1C(=O)Nc1sc2c(c1C(N)=O)CCCC2,–,–,–,–,–,?
COc1cc2c(cc1NC(=O)CSc1nccn1C)oc1ccccc12,–,–,43,?,68,–
COC(=O)c1ccc(COc2ccc(C)cc2[N+](=O)[O-])o1,–,–,48,–,77,–
CCc1cccc(NC(=O)C2CCCN(c3cnccn3)C2)c1 (stereo unspecified),–,–,–,–,–,?
CCn1c(-c2cc(-c3ccc(OC(C)C)cc3)nc3ccccc23)n[nH]c1=S,·,–,31.1,–,–,1.47µM
CCOC(=O)C1=C(C)N(CC)C(=S)NC1c1ccc(Cl)cc1 (stereo unspecified),?,–,–,–,–,?
c1csc(-c2nc(N3CCCCC3)no2)c1,–,–,37,–,82,–
COc1ccc(C(=O)Nc2ccc(NC(=O)c3cccc(F)c3)cn2)cc1,?,–,–,–,–,?
COC(=O)/C=C1\N/C(=N\c2nc(C)cc(C)n2)N(c2ccc(C)c(C)c2)C1=O,–,–,–,–,–,?
COc1ccc(NC(=O)C2CCCN2c2ccc(OC)c(OC)c2)cc1OC (stereo unspecified),10µM,–,–,–,–,–
CC(=O)Nc1ccc(S(=O)(=O)N[C@@H](C)C(=O)OCC(=O)c2ccc(C)cc2)cc1,·,–,·,–,·,·
COC(=O)c1cc(NS(=O)(=O)c2ccc(NC(C)=O)cc2)ccc1Cl,–,–,–,–,–,–
CCOC(=O)C1CCCN(S(=O)(=O)c2cc3c4c(c2)CCC(=O)N4CCC3)C1 (stereo unspecified),?,–,·,–,·,?
Cc1ccc2nc(NCc3ccccc3)c(C=NCc3cccnc3)c(=O)n2c1,–,–,14,–,30,–
C#CCOCCOCCOCCNc1nc(N2CCN(C(=O)[C@H]([C@@H](C)O)n3cc(CCCCN)nn3)CC2)nc(N2CCN(C(=O)[C@H]([C@@H](C)CC)n3cc(CCCN=C(N)N)nn3)CC2)n1,?,–,–,–,–,4.65µM
SMILES,Pf growth 48h,SARS PLP yeast,CHX counter,AMA1 RON2 block,Shiga inhibitor,Pf growth 96h
CC(=O)c1ccc(N=Cc2c(O)n(-c3cc(Cl)ccc3N3CCOCC3)c(=O)c3ccccc23)cc1,0.657µM,–,–,–,–,·
O=C(/C=C/c1cccc(Cl)c1)NCc1cccs1,–,–,38.3,–,41.4,?
CCn1c(=O)c2[nH]c(SC)nc2n(CC)c1=O,·,·,·,–,·,·
O=C(COC(=O)c1ccco1)c1ccc(Cl)cc1,–,–,29.1,–,103.6,–
Cc1ccc(S(=O)(=O)N2CCN(c3ccnc4cc(Cl)ccc34)CC2)cc1C,?,–,–,–,–,–
CC[C@H](C)[C@H](NC(=O)[C@H](CC(C)C)NC(=O)[C@@H](N)CO)C(=O)NCC(=O)N[C@@H](CCCN=C(N)N)C(=O)N[C@@H](CC(C)C)C(=O)O,·,·,–,·,–,·
Cc1nn(Cc2ccc(C(=O)O)o2)c(C)c1[N+](=O)[O-],–,–,–,–,–,–
O=C(Nc1cc(Cl)ccc1C(=O)O)c1ccc(CN2C(=O)c3ccccc3C2=O)cc1,·,·,·,–,·,·
O=C(CSc1ccccc1)N1CCN(c2ccccc2)CC1,–,?,–,–,85.2,?
Fc1ccc(CSc2nc3ccccc3[nH]2)cc1,–,–,49.1,–,131.7,·
O=C(CN1CCN(Cc2ccc(Cl)cc2)CC1)N/N=C/C=C/c1ccccc1[N+](=O)[O-],?,–,–,–,–,?
CC1(C(=O)Nc2cccc(OC(F)(F)F)c2)Cc2c(-c3ccc(C(N)=O)cc3)ccnc2O1 (stereo unspecified),·,·,·,–,·,·
CC1CC(=O)N(c2ccc(Br)cc2)C(=O)C1,?,–,–,–,–,–
Cc1cc(NC(=O)CSC2=Nc3ccccc3C3=NC(Cc4ccccc4)C(=O)N23)n[nH]1 (stereo unspecified),?,–,–,–,–,?
CCOc1ccc(S(=O)(=O)N(C)c2ccc(OCC(=O)Nc3nc4ccccc4s3)cc2)cc1,–,–,–,–,–,?
CCOc1ccc(-c2cncc3nccn23)cc1,·,·,·,–,·,·
CN(C)/C=C/C(=O)c1ccc(Cl)s1,–,–,16.0,–,–,?
COc1ccc(C(=O)CNc2ccccc2C#N)cc1,–,–,28,–,76,–
O=C(Cc1ccccc1[N+](=O)[O-])OCN1C(=O)c2ccccc2C1=O,–,–,17.8,–,–,–
CC(=O)n1cc([C@H]2C=C(C(=O)NCc3ccccc3)O[C@@H](OCc3ccc(CO)cc3)C2)c2ccccc21,?,–,–,–,–,2.1µM
CCOC(=O)Nc1ccc2c(c1)N(C(=O)CCN(C)C)c1ccccc1CC2,–,–,–,–,–,–
Cc1ccc(C(=O)N(CC(=O)NC2CCCC2)c2ccc3c(c2)OCCO3)s1,–,–,–,–,–,13µM
Cc1c(NC(=O)CSc2ccc3ccccc3n2)c(=O)n(-c2ccccc2)n1C,–,–,·,–,·,–
CN(C)C(Cc1ccccc1)C(=O)c1c[nH]c2ccccc12 (stereo unspecified),·,–,28,–,–,?
O=C1CC(=O)N(c2ccccc2)C(=O)N1c1ccccc1,–,–,17,–,–,?
CCN(CC)S(=O)(=O)c1ccc2c(c1)C(=NO)c1cc(S(=O)(=O)N(CC)CC)ccc1-2,9.28µM,–,–,–,–,8.28µM
CCCS(=O)(=O)NC(=O)C1(C)CCN(C(=O)COc2ccc(Cl)cc2Cl)C1 (stereo unspecified),·,·,·,–,·,·
